# Bioassay records (PubChem BioAssay)
# NPC1 promoter act – activators of NPC1 promoter; Huh7 NPC1 promoter luciferase reporter, 24 h; Potency, µM (series often up to 9.22 µM), for inactives: at the top dose activation, usual class: activators; 320,000 tested, 2.4% active; also: % of control where 0% means no effect; nearly all actives have a fitted effect of over 60% in size
#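 Huh7 reporter cells (NPC1 promoter driving luciferase) are dosed with compound for 24 h at 37 °C, 5% CO2; luciferase detection reagent is then added and luminescence measured after 10 min at ambient temperature.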
# SMN2 splice up – SMN2 splice variant enhancement; HEK293 SMN2-luciferase splicing reporter, luminescence, 30-36 h; Potency, µM (doses to about 46.1 µM), inactives show at the highest dose activity change, positive = activation, most hits filed as activators; 210,000 tested, 2.8% active; AID 1458; also: % of control where 0% means no effect; nearly all actives have a fitted effect of over 55% in size
#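 HEK293 cells carry an SMN2 minigene-luciferase reporter in which exon 7 inclusion puts luciferase in frame. Cells were seeded at 2000 cells/well, attached for 10-12 hours, then exposed to compounds for 30-36 hours at 37C before ONE-Glo luminescence.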
# ELG1 genotoxic – genotoxicity induction in ELG1-luciferase HEK293T cells; HEK293T ELG1-luciferase reporter, luminescence, 16 h; 330,000 tested, 1.3% active; Potency, µM (series often up to 46 µM), without a hit: at the top dose activity change, positive = activation, usual class: activators; AID 504466; also: % of control where 0% means no effect; nearly all actives have a fitted effect of over 60% in size
#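 Quantitative HTS format in 1536-well plates. HEK293T ELG1-luciferase reporter cells receive test compound and are incubated 16 hr at 37 °C, 5% CO2; ONE-Glo added, 30 min room temperature, then luminescence read.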
# ELG1 DNA repair – inhibitors of ELG1-dependent DNA repair in HEK293T cells | AID 504467 | 330,000 tested, 2.3% active | Potency, µM (top dose mostly 46.1 µM), without a hit: top-dose activity change, negative = inhibition, actives largely listed as inhibitors | HEK293T ELG1-luciferase reporter, luminescence, 16 h; DNA damage induced by 5-fluorouridine; also: % is scaled to controls: 0 for no effect and ±100 for the full control effect; nearly all actives have a fitted effect of over 55% in size
#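 Reporter activity after DNA damage by 5-fluorouridine is monitored. Compound-treated cells incubate 16 hr at 37 °C, then ONE-Glo is added for 30 min before luminescence reading.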
# FLuc modulator – counter-screen for miR-21 project: firefly luciferase inhibitors or activators | AID 588342 | purified FLuc, Km substrates, luminescence inhibition | P08659 | Potency, µM (highest dose often 57.5 µM), for inactives: at the highest dose activity change, negative = inhibition, hits mostly inhibitors | 360,000 tested, 6.9% active;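 also: plate controls were vehicle for no effect and reference inhibitor for full effect; nearly all actives have a fitted effect of over 55% in size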
# Target sequence (P08659 whole entry, looked up): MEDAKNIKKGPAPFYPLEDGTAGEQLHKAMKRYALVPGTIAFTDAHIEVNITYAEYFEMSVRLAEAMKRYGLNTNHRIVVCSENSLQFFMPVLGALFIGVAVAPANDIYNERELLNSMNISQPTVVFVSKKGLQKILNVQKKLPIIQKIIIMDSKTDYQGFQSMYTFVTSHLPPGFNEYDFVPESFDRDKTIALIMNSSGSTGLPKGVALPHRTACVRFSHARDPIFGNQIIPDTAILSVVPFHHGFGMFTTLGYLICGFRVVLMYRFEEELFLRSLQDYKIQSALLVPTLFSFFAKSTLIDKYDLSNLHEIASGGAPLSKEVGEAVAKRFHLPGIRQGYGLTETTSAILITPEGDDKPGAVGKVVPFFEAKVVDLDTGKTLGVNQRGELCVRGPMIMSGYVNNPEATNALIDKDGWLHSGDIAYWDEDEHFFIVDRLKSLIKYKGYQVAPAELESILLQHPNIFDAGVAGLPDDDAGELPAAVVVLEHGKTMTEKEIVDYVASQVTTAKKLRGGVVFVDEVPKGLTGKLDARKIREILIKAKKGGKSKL
#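 Purified P. pyralis luciferase, 10 nM final, with Km-level 10 uM D-luciferin and 10 uM ATP in 50 mM Tris acetate pH 7.5, 10 mM Mg acetate, 0.01% Tween-20, 0.05% BSA; 6-point qHTS titration about 60 µM downward; luminescence read.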
# Rab9 prom act – Rab9 promoter activation. AID 485297. 320,000 tested, 2.8% active. Potency, µM (highest dose often 9.22 µM), inactives show at the highest dose activation, negative = inhibition, usual class: activators. Huh7 Rab9 promoter-luciferase reporter, luminescence, 24 h; also: % of control where 0% means no effect; nearly all actives have a fitted effect of over 60% in size
#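 Stable Rab9-luc Huh7, 1500 cells/well, 2 h settle; cmpd in DMSO, 24 h, 37 °C/5% CO2; luciferase reagent 10 min RT; luminescence.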
# * = called active by the depositor; ? = inconclusive; . = no result shown; ! = not active in a repeat; [ ] = dose if it differs, or a comment. The list is not random: actives were taken first. Their share in the collection is about 9.4%. Calls follow the shape of the dose curve; as a rule, active = well fitted curve in the direction sought with a large enough effect; inconclusive = small, poorly fitted or top-dose-only effect, or another doubt; inactive = no such curve, though single readings can be large; an effect the other way counts as inactive or inconclusive. Potency is read from the fitted curve at half-maximal effect.
SMILES,NPC1 promoter act,SMN2 splice up,ELG1 genotoxic,ELG1 DNA repair,FLuc modulator,Rab9 prom act
Cc1ccc(-c2nnc(-c3cccc(Br)c3)o2)cc1,?,13µM*,8.2µM*,?,4.8µM*,?
CCOC(=O)CSc1nc2sc3c(c2c(=O)n1Cc1ccccc1)CCC(C(C)(C)C)C3 (stereo not drawn),.,-15%,.,.,3%,.
Cc1ccc(C(=O)N/N=C\c2ccccc2[N+](=O)[O-])cn1,3.5µM*,13µM*,9%,?,12µM*,2.8µM*
COc1ccc(NC(=O)c2sc(Cl)nc2-c2ccccc2)cc1,-1%,22%,0%,-29%,0%,17%
COc1ccc2ccccc2c1CN1CCN(C(=O)c2ccccc2)CC1,1%,-21%,-9%,18µM*,9%,-4%
Cc1ccn(-c2ccc(NC(=O)c3cccs3)cc2)n1,0.71µM*,.,?,?,3µM*,0.63µM*
Cc1cccnc1Nc1nc(-c2ccccc2)cs1,3.2µM*,.,2.6µM*,?,1.9µM*,3.5µM*
N#C/C(=C\c1ccc(N2CCOCC2)o1)c1nc2ccccc2[nH]1,0.71µM*,0.56µM*,?,?,0.43µM*,0.5µM*
Cc1cc(C)cc(NC(=O)C(=O)NCc2ccccn2)c1,0%,-5%,1%,8%,5%,-2%
O=C(Nc1cccc(OCC(=O)N2CCOCC2)c1)c1ccc(C(F)(F)F)cc1,-6%,.,-15%,-7%,15µM*,-15%
O=C(CSCc1ccc(F)cc1)N1CCN(c2ccc(Cl)cc2)CC1,.,.,.,.,-3%,.
CSCCC(NC(=O)c1ccc(Cl)cc1Cl)C(=O)NNC(=O)c1ccncc1 (stereo not drawn),-3%,.,1%,3%,15µM*,-6%
Oc1c(Cl)cc(Cl)cc1/C=C/c1ccc2cccc(O)c2n1,-35%,-20%,-15%,23µM*,?,-32%
CC1(C)CN=C(N(Cc2ccccc2)C(=O)Nc2ccccc2)S1,?,-14%,?,?,15µM*,?
CC(C)(C)C(=O)Nc1cc2nn(-c3ccccc3)nc2cc1Cl,-13%,-95%,?,?,0.076µM*,-16%
N=c1oc2cc(O)ccc2cc1C(=O)Nc1ccccn1,1%,-7%,4%,8%,?,2%
Cc1ccc(NC(=O)Nc2ccc3c(c2)CCC3)cc1C,30%,.,14%,?,1%,29%
COCCn1c(SCC(=O)c2cc(C)n(C)c2C)nc2ccccc2c1=O,16%,18%,1%,8%,?,24%
CC(C)CC(=O)Nc1ccc(Oc2ccc(NC(=O)CC(C)C)cc2)cc1,-6%,.,-2%,8%,9%,0%
Cc1ccc(NC(=O)CSc2ncc(S(=O)(=O)c3ccccc3)c(=O)[nH]2)cc1C,2%,-12%,-1%,20%,?,-2%
COc1cc(Cl)c(S(=O)(=O)NCCc2c(C)[nH]c3c(C)cccc23)cc1Cl,.,1%,.,.,-2%,.
CN1CCc2cccc3c2[C@H]1Cc1ccc(O)c(O)c1-3,10%,-9%,-5%,23µM*!,?,3%
CC(=O)Oc1ccc(C(=O)Nc2ccc3c(c2)OCCO3)cc1,1µM*,.,?,?,11µM*,1.6µM*
COc1ccc(-c2csc(NC(=O)c3ccoc3C)n2)cc1,?,14%,?,?,12µM*,?
O=C(/C=C/c1ccc2c(c1)OCCCO2)c1ccccc1O,3.2µM*,?,16µM*,?,0.27µM*,1.8µM*
SMILES,NPC1 promoter act,SMN2 splice up,ELG1 genotoxic,ELG1 DNA repair,FLuc modulator,Rab9 prom act
O=C(CCOc1ccccc1)Nc1ccc(Br)cc1,?,.,17%,?,?,3.2µM*
O=C(c1ccco1)N1CCN(CCOCCOc2cccc3ccccc23)CC1,3%,-2%,-9%,?,0%,1%
Cc1ccccc1/C(N)=N/OC(=O)/C=C/c1ccccc1,25%,?,?,?,?,?
O=C(Nc1ccccc1)N1CCCC2(CCN(C(=O)c3cc(C(F)(F)F)cc(C(F)(F)F)c3)CC2)C1,.,2%,.,.,.,.
NNC(=O)c1ccc(Cn2cccn2)o1,1%,.,1%,6%,?,1%
CCCCC(=O)N/N=C/c1ccc(Sc2cccc3cccnc23)o1,0%,25%,-5%,?,?,1%
COc1ccccc1/C=N/NC(=O)c1cc2c(OC)c(OC)ccc2[nH]1,-9%,.,1%,-13%,13µM*,-2%
COc1cc(CN(C(=O)c2cccc(C)c2)c2ccccn2)cc(OC)c1OC,.,.,.,.,5%,.
O=C(C[n+]1ccc(/C=C/c2ccccc2)cc1)c1ccc2c(c1)OCCO2,-4%,.,-12%,?,0%,-11%
CCS(=O)(=O)c1ccc2oc(Nc3ccc(C(C)(C)C)cc3)nc2c1,-8%,-18%,-5%,-2%,-15%,2%
CCN(C[C@H]1N[C@@](Cc2ccccc2)(C(=O)OC)[C@H]2C(=O)N(C)C(=O)[C@@H]12)S(=O)(=O)c1ccc(OC(F)(F)F)cc1,.,.,-10%,21µM*,.,.
Cc1cc(C)cc(C(=O)Nc2nnc(SCC(=O)N3CCCc4ccccc43)s2)c1,-2%,3%,2%,-5%,?,1%
CCC(=O)N(C)/C=C1\Sc2ccccc2C1=O,-6%,4%,4%,?,11µM*,9%
COc1ccc2nc(N=Nc3ccc(N(C)C)cc3)sc2c1,0.32µM*,-5%,?,?,0.067µM*,0.71µM*
COc1ccccc1C(=O)OCc1c(-c2ccccc2)ncc2ccccc12,.,.,-12%,16µM*,.,.
Cc1c2oc3c(C)ccc(C(=O)NC4C(=O)NC(C(C)C)C(=O)N5CCCC5C(=O)N(C)CC(=O)N(C)C(C(C)C)C(=O)OC4C)c3nc-2c(C(=O)NC2C(=O)NC(C(C)C)C(=O)N3CCCC3C(=O)N(C)CC(=O)N(C)C(C(C)C)C(=O)OC2C)c(N)c1=O (stereo not drawn),.,-95%,.,.,.,.
Cc1nc2c(sc3nc4c(cc32)COC(C)(C)C4)c(=O)n1CC(=O)NCc1ccco1,-7%,13µM*,?,?,8.5µM*,?
COc1ccc(C(=O)OCc2cc(=O)n3nc(C4CC4)sc3n2)cc1OC,.,.,.,.,-5%,.
COc1ccccc1C(=O)Nc1nnc(SCC(=O)NCC2CCCO2)s1 (stereo not drawn),1.4µM*,.,?,?,6µM*,3.5µM*
CCC(=O)Nc1cccc(C(=O)/C=C/c2cccs2)c1,26%,-64%,12%,0%,12µM*,?
COC(=O)c1ccc(CSc2nc3ccccc3s2)o1,?,?,16µM*,?,17µM*,?
COc1ccc(/C=N/N2C(=O)c3ccccc3C2=O)cc1,1%,-1%,-4%,12%,2.1µM*,-1%
O=C(/C=C/c1ccco1)Nc1ccc2c(c1)OCCO2,2.2µM*,8.9µM*,-5%,?,1.9µM*,0.63µM*
CN1CCN(C(CNC(=O)c2cccc(F)c2)c2ccc3c(c2)OCO3)CC1 (stereo not drawn),.,.,.,.,0%,.
